Results as given in PubChem BioAssay (NCI).
Where “and” joins values, the source holds several entries; their conditions need not be identical. Equal values may be shown once. Compounds without any hit were thinned out: in the full panel of roughly 83,000, 20% have a hit.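 Step 1: grow cells in 96-well plates. Step 2: add test compound at a single concentration. Step 3: incubate 48 h. Step 4: record percent growth.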 Calls of active or inactive are those of the source.

These compounds were tested on NCI-H322M lung (assay: NCI-60 one-dose screen, 48 h (100 = growth as untreated, 0 = no growth, -100 = all killed)). Conditions: 10 µM unless noted.
Description: Growth inhibition of the NCI-H322M human Non-Small Cell Lung tumor cell line is measured as a screen for anti-cancer activity. Cells are grown in 96 well plates and exposed to the test compound for 48 hours. Compounds are tested at a single concentration, which is 10^-5 M for most compounds. The reported endpoint is percent growth (GI% or GIPRCNT), where numbers from 0 - 100% represent growth inhibition, and numbers from -100% - 0 represent cell death. For example, a value of 40 represents 60% growth inhibition. A value of 0 means no net growth occurred over the course of the experiment. A value of -40 indicates 40% of cells at the beginning of the experiment died by the end of the experiment. A value of -100 means all cells are dead at the end of the experiment.
NCI-60 Human Tumor Cell Lines Screen was performed using the standard one-dose NCI protocol, which is described in more detail at https://dtp.cancer.gov/discovery_development/nci-60/default.htm.
Compounds with GIPRCNT values below 10 were considered active. Activity score was based on GIPRCNT using the following formula: […]
Score is 0 for GIPRCNT values of 100 or above, 50 for GIPRCNT values of 0, and 100 for GIPRCNT values of -100.
For `COc1ccc(N)cc1OC`, the growth was 114% (inactive).
With `CC[C@H](C)[C@H]1O[C@]2(C=C[C@@H]1C)C[C@@H]1C[C@@H](C/C=C(\C)[C@@H](O[C@H]3C[C@H](OC)[C@@H](O[C@H]4C[C@H](OC)[C@@H](NC)[C@H](C)O4)[C@H](C)O3)[C@@H](C)/C=C/C=C3\CO[C@@H]4[C@H](O)C(C)=C[C@@H](C(=O)O1)[C@]34O)O2` the growth was -22.3% (active).
In the case of `CCCC1CCCCC12C(=O)NC(=O)NC2=O` (stereo not given), the growth is reported as 105% (inactive) and 94.3% (inactive).
For `CCOP(=O)(OCC)C(=O)N(CC)CC`, the growth was 105% (inactive).
`O=NN(c1ccccc1)c1ccccc1` was tested, and the growth was 94.1% (inactive).
For `Cc1nnc([S-])o1.[Au+].c1ccc([PH+](c2ccccc2)c2ccccc2)cc1`, the growth was 88.4% (inactive).
In the case of `CO[C@@H]([CH2][Hg][O]C(=O)c1ccccc1)[C@@H]([CH2][Hg][O]C(=O)c1ccccc1)OC`, the growth is reported as 105% (inactive).
With `Nc1ccc2c(c1)Cc1cc(N)ccc1-2` the growth was 90% (inactive).
For `O=C(O)c1cc([N+](=O)[O-])cc([N+](=O)[O-])c1`, the growth was 105% (inactive).
With `C/C(=C\c1ccn(-c2ccc(N)c(C(F)(F)F)c2)n1)[C@@H]1C[C@@H]2O[C@]2(C)CCC[C@H](C)[C@H](O)[C@@H](C)C(=O)C(C)(C)[C@@H](O)CC(=O)O1` the growth was 23.2% (inactive).
With `CN(C)C(=S)SSC(=S)N(C)C` the growth was 75.3% (inactive) and 94.9% (inactive).
With `O=C(O)C1C(C(=O)O)C2(Cl)C(Cl)=C(Cl)C1(Cl)C2(Cl)Cl` (stereo not given) the growth was 106% (inactive) and 117% (inactive).
In the case of `O=NN1CCCCC1`, the growth is reported as 128% (inactive).
In the case of `CC[C@H](C)[C@H](NC(=O)[C@H]1CCCCN1C)C(=O)N(C)[C@H](C(=O)NC12CC(C(=O)N[C@@H](Cc3ccccc3)C[C@H](C)C(=O)OC)(C1)C2)C(C)C`, the growth is reported as 91.9% (inactive).
With `O=S(=O)(c1ccc(O)cc1)c1ccccc1O` the growth was 111% (inactive).
With `O=C=Nc1ccc(Br)cc1` the growth was 100% (inactive).
`O=[N+]([O-])c1ccc2scc3c4ccccc4nc-3c2c1` was tested, and the growth was 58.1% (inactive).
With `O=C(Cc1ccccc1)c1ccccc1` the growth was 103% (inactive).
For `N#CC(C#N)=C(C#N)C#N`, the growth was 103% (inactive).
With `Cc1cc(C(C)(C)C)ccc1O` the growth was 104% (inactive).
With `CC1(C)C=Cc2c(ccc3c2[N+]([O-])=C2C3=C[C@@]34NC(=O)[C@]5(CCCN5C3=O)C[C@@H]4C2(C)C)O1` the growth was 67.5% (inactive).
For `C[C@]12CCc3sc(Nc4ccc(O)cc4)nc3C1=CC[C@@H]1[C@@H]2CC[C@]2(C)C(=O)CC[C@@H]12`, the growth was 93.4% (inactive).
`COc1c(O)cc2c(c1OC)-c1ccc(SC)c(=O)cc1C(NC(C)=O)CC2` (stereo not given) was tested, and the growth was 41.1% (inactive).
For `O=S1(=O)OCCO1`, the growth was 95.4% (inactive).
For `O=C(O)c1ccccc1N(CCO)CCCl`, the growth was 90.3% (inactive).
`O=C(O)C(O)c1ccc(Cl)cc1` (stereo not given) was tested, and the growth was 101% (inactive) and 118% (inactive).
For `O=C(NC(Cl)=C(Cl)Cl)P(=O)(c1ccccc1)c1ccccc1`, the growth was 108% (inactive).
In the case of `CC(=O)Nc1nc2c(s1)C1=CC[C@H]3[C@@H]4CC[C@H](OC(C)=O)[C@@]4(C)CC[C@@H]3[C@@]1(C)CC2`, the growth is reported as 75.2% (inactive).
For `c1ccc2c(c1)O[As](O[As]1Oc3ccccc3O1)O2`, the growth was 58.5% (inactive).
For `O=[N+]([O-])c1c(Cl)cc(Cl)c([N+](=O)[O-])c1Cl`, the growth was 119% (inactive).
For `CC1(C)C2CCC1(CS(=O)(=O)O)C(=O)C2` (stereo not given), the growth was 90.2% (inactive) and 99.1% (inactive).
`N#Cc1ccc(Cl)cc1` was tested, and the growth was 119% (inactive).
`Cc1cc(N(CCCl)CCCl)ccc1C=Nc1ccc(-c2csc(-c3ccccc3)n2)cc1` was tested, and the growth was 117% (inactive).
With `CC/C(=C(\c1ccc(OCCN2CCOCC2)cc1)c1ccc(OC(=O)Cc2ccccc2)cc1)c1ccc(Cl)cc1` the growth was 87.9% (inactive).
With `O=[N+]([O-])c1cc(Br)c(O)c(Br)c1` the growth was 105% (inactive).
With `C/C(=N/OC(=O)N(C)C)c1ccc(Cl)c(Cl)c1` the growth was 96.1% (inactive).
`CCOC(=O)c1cncn1C(C)c1ccccc1` (stereo not given) was tested, and the growth was 101% (inactive).
`ClCc1ccc(Cl)c(Cl)c1` was tested, and the growth was 98.3% (inactive).
In the case of `COc1cc2c(cc1OC)-c1c3c(cc4c1[C@@H](C2)N(C)CC4)OCO3`, the growth is reported as 36.9% (inactive).
With `COC(=O)CCP(CCC(=O)OC)c1ccccc1` the growth was 107% (inactive).
